An excerpt weighted towards active compounds, which were near 1.5% of everything screened.
IL1B NFkB inh: inhibitors of IL-1B driven NFkB p65 nuclear import, primary screen, imaging, HUVEC, IL-1B stimulus, high-content imaging; AID 796, 2007; HUVEC IL-1B NFkB p65 nuclear translocation imaging; 94,000 tested, 0.43% active; inhibition, % at 2 µM;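 active = inhibition above about 30% together with a positive call from visual inspection of the well image, limit read from the data; inconclusive = inhibition above a set limit but visual check negative; inactive = inhibition not above a set limit, visual check negative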;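 also: nuclear over cytoplasmic p65 intensity ratio measured by imaging; 0% = IL-1B stimulated DMSO wells and 100% = unstimulated DMSO wells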
HUVEC tox TNFa: cytotoxicity in TNFa-stimulated HUVEC, primary screen, cytotoxicity control for VCAM1 expression modulator project, imaging, Hoechst nuclei count; 93,000 tested, 0.17% active; HUVEC TNFalpha-stimulated, Hoechst cell count; cell count reduction, % at 2 µM;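 active = cell count reduction exceeding the screen mean by over 5 SD, scaled to untreated wells per plate, cut at about 78% in these data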;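 also: cells counted after 24 h of TNF alpha exposure following the 1 h pretreatment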
IL1B NFkB pot: enhancers of NFkB p65 translocation in HUVEC – imaging, IL-1B stimulus, high-content imaging, primary screen; 94,000 tested, 0.3% active; AID 819, 2007; HUVEC IL-1B NFkB p65 nuclear translocation imaging; activation, % at 2 µM;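 active = activation above 40%, about the mean plus 3 SD, also judged a hit on visual image review; inconclusive = activation above 40% but not a hit on visual review; inactive = activation not above 40% and no visual hit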;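 also: percent activation is computed from the nuclear over cytoplasmic p65 intensity ratio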
VCAM1 TNFa inh: inhibitors of TNFa-induced VCAM1 expression, primary screen, imaging, HUVEC, TNFa stimulus, immunofluorescence. inhibition, % at 2 µM. HUVEC TNFa-induced VCAM-1 immunofluorescence, high-content imaging. 95,000 tested, 0.48% active. AID 802, 2007;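 active = inhibition above the batch mean plus 3 SD, with images confirmed as a hit by eye, cut at about 37% in these data; inconclusive = inhibition above that limit but hit not confirmed in images; inactive = inhibition not above that limit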;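 also: 0% = TNF-stimulated DMSO wells and 100% = unstimulated control wells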
IL1B cytotox: cytotoxicity in IL-1B stimulated HUVEC, primary screen, cytotoxicity control for IL-1B NFkB translocation project, imaging, Hoechst nuclear count, IL-1B stimulus | HUVEC cell count loss | cell count reduction, % at 2 µM | 94,000 tested, 0.41% active | AID 845, 2007;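 active = cell count reduction more than 3 SD above the screen-wide mean, cut at about 70% in these data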;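 also: normalized per plate to untreated control cells as the no-loss baseline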
* marks the source's active call; other numbers are inactive results; ? = inconclusive; . = no result shown.

SMILES	IL1B NFkB inh	HUVEC tox TNFa	IL1B NFkB pot	VCAM1 TNFa inh	IL1B cytotox
CCCc1cc(=O)[nH]c(Nc2ccc(O)cc2)n1	-9	-37	9	0	-7
CCOC(=O)c1c(NC(=O)CSc2nnc(C)s2)sc2c1CCC(CC)C2 (stereo unspecified)	-9	-18	9	2	-21
CN(c1ccccc1)S(=O)(=O)c1cccc(C(=O)N2CCN(c3ccccn3)CC2)c1	2	82*	-2	42	5
Cc1c(NC(=O)c2cccc(F)c2)c(=O)n(-c2ccccc2)n1C	-2	7	2	7	77*
COc1ccc([N+](=O)[O-])cc1C1NN=C(c2ccccc2O)S1 (stereo unspecified)	33*	-3	-33	6	4
COc1ccc(C2(O)CCN(C(=O)NC3CCCCC3)CC2)cc1	-13	-7	13	19	31
CSc1ccccc1NC(=O)COc1ccccc1Cl	-18	-16	18	11	-3
CCCSc1nc(SCC(=O)NCc2ccccc2)c2c3c(sc2n1)COC(C)(CC)C3 (stereo unspecified)	9	-16	-9	1	0
Cc1ccccc1NC(=O)C1CCN(c2cc(-c3ccccc3)nc3ncnn23)CC1	9	.	-9	10	-35
Cc1ccc(OCCCC(=O)Nc2ccc(Br)cc2)cc1	0	-8	0	4	-34
Cc1ccc(C(=O)CSc2nnc(COc3ccc(C#N)cc3)n2-c2ccccc2)cc1	-2	8	2	96*	-12
COc1ccc(NC(=O)[C@H](CCS(C)(=O)=O)N2Cc3ccccc3C2=O)c(OC)c1	-25	-19	25	8	-2
COc1ccccc1CC(=O)Nc1ccc(-c2noc(COc3cccc(C)c3C)n2)cc1	8	-12	-9	4	-21
Fc1ccc(C2CC(c3ccc(F)cc3)n3ncnc3N2)cc1 (stereo unspecified)	16	-12	-16	5	-3
COc1ccccc1C(=O)Nc1ccc2c(c1)OCCO2	-6	0	6	-3	-13
CCCOC(=O)C1C2C=C[C@]3(CN(CCc4ccccc4)C(=O)[C@H]13)O2 (stereo partly specified)	-6	82*	6	93*	-34
CCOC(=O)N1CCN(c2nc(-c3ccc(OC)cc3)no2)CC1	-12	-26	12	-4	7
CCOC(=O)C(C(=O)N(C)C)c1ncc(C(F)(F)F)cc1Cl (stereo unspecified)	4	-5	-4	4	-13
CCOC(=O)c1nc(Nc2ccccc2)c2ccccc2n1	8	12	-8	23	43
COc1ccc(CNC(=O)C(c2ccco2)N(Cc2cccs2)C(=O)Cc2cccs2)cc1 (stereo unspecified)	-41	-21	41*	15	-5
Cn1c(=O)c2c(ncn2CC(=O)OCc2ccccc2)n(C)c1=O	-12	-7	12	11	-24
CCN(CC)c1ccc2cc(C=O)c(=O)oc2c1	-72	-1	72*	8	-7
Cc1ccc(Nc2nc(CSc3nnnn3C)cs2)cc1	1	-25	-1	96*	4
O=C(NCCCN1CCN(c2cccc(Cl)c2)CC1)c1cccc(N2CCCC2=O)c1	-46	1	46*	19	-19
CC1Cc2ccccc2N1C(=O)CSc1nnc2n1C(C)(C)Cc1ccccc1-2 (stereo unspecified)	98*	.	-98	.	95*
SMILES	IL1B NFkB inh	HUVEC tox TNFa	IL1B NFkB pot	VCAM1 TNFa inh	IL1B cytotox
COc1ccc(OC)c(C2C(C(=O)Nc3cccnc3)=C(C)NC3=C2C(=O)CCC3)c1 (stereo unspecified)	-42	3	42*	17	-21
Cc1ccc(Nc2nnns2)cc1	38*	-15	-38	-4	-14
COc1ccc(CN2C(=O)c3ccccc3C(/C=N\OCc3ccc(C)cc3)C2=O)cc1 (stereo unspecified)	10	9	-10	-10	-37
Cc1ccc(C(=O)CSc2nnc(-c3ccccc3)o2)cc1	-5	0	5	10	93*
CC(C)Oc1ccccc1C1CC(=O)Nc2cc3c(cc21)OCCO3 (stereo unspecified)	9	46	-9	86*	12
Cc1cc(C)n2nc(SCC(=O)N/N=C/c3cccc(Br)c3)nc2n1	-136	0	136*	-10	-31
CCOC(=O)C1=C(C)Nc2nnnn2C1c1ccccc1Cl (stereo unspecified)	-46	-10	46*	17	-31
COc1cc(NC(=O)Cn2nc(C(F)(F)F)c3c2CCCC3)cc(OC)c1OC	-16	-7	16	-14	71*
Clc1ccccc1Sc1cnc2ccccc2n1	36*	-45	-36	13	-10
O=C(OCC(=O)c1ccc([N+](=O)[O-])cc1)/C(=C\c1ccc(Cl)cc1)NC(=O)c1ccccc1	18	.	-18	.	-26
c1ccc(-c2csc(Nc3ccc4c(c3)OCCO4)n2)cc1	44*	-27	-44	-8	-112
CC[n+]1c(P(=O)([O-])c2ccccc2)[nH]c2ccccc21	-2	5	1	-4	-7
CCC(=O)OC1c2ccccc2C(=O)N1Cc1ccccc1 (stereo unspecified)	6	-2	-6	4	0
Cc1cccc(-n2nnnc2SCc2csc(-c3ccccc3)n2)c1	-19	88*	19	12	-21
COc1ccc(NC(=O)COC(=O)CCCc2c[nH]c3ccccc23)cc1	0	.	0	-48	2
CSC1=NCCN1C(=O)Cc1ccc(Cl)cc1	-2	10	2	44*	-2
Cc1ccc(S(=O)(=O)NC(CC(C)C)C(=O)Nc2nccs2)cc1 (stereo unspecified)	-7	-16	7	-7	7
O=C(Nc1ccc2snnc2c1)Nc1cccc2ccccc12	28	-13	-28	-27	87*
CC(C)(C)Cc1nnc(NS(=O)(=O)c2ccc(F)cc2)s1	-98	-5	98*	-22	-8
COc1cc2c(cc1NC(=O)c1ccncc1)oc1ccccc12	2	7	-2	-7	-19
Cc1cc(C(F)(F)F)nc(SCC(=O)NC2=NC(=O)C(C)S2)n1 (stereo unspecified)	-3	-4	3	7	-18
Cc1cc(=O)oc2cc(OC(=O)CCN3C(=O)c4ccccc4C3=O)ccc12	-3	-1	3	7	-61
COC(=O)c1oc2ccc(Br)cc2c1-n1cccc1	40*	-4	-40	-3	-81
CC(c1ccccc1)C1C(C#N)=C(N)OC2=C1C(=O)CCC2 (stereo unspecified)	-116	-25	116*	8	-6
O=C(Nc1cccc2nsnc12)c1ccc(-c2ccc(Br)cc2)o1	-6	.	4	-32	0
